Test results taken from PubChem BioAssay (EPA / NIEHS).
Inconclusive results are not listed. Activity calls are given as the source filed them. How the source made its calls: active means hit-call score of the fitted dose curve at least 0.9, where 1 is the maximum; inconclusive means response in the unintended direction; inactive means score below 0.9.

What was measured:
[1] = TOX21_p53_BLA_p2_viability: Viability Assessment in the Tox21 HCT-116 p53 Agonism Beta-lactamase Assay, Phase 2 (AID 2283591);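 further: compound exposure lasted 16 h at 37 °C; actives lower the ATP signal meaning cytotoxicity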
Outline: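 HCT116 p53-bla cells, 4000/well, dosed after 5 h plating (217-fold dilution of DMSO stocks) and incubated 16 h at 37C. Viability taken as cellular ATP by CellTiter-Glo luminescence after 30 min RT; signal loss marks cytotoxicity.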

[2] = biological target: Cellular tumor antigen p53 (Homo sapiens) (UniProt P04637); experiment: TOX21_p53_BLA_p2_ratio: Tox21 HCT-116 p53 Agonism Beta-lactamase Assay, Ratio, Phase 2 (AID 2283592)
Outline: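 Ratio endpoint: beta-lactamase cleavage of CCF4-AM, blue (460 nm) over green (530 nm). HCT116 reporter line; 16 h treatment, 37C; substrate 2 h RT.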

[3] = TOX21_p53_BLA_p4_viability: Viability Assessment in the Tox21 HCT-116 p53 Agonism Beta-lactamase Assay, Phase 4 (AID 2283597);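 further: hits lower the luminescence signal meaning cytotoxicity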
Outline: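 Cytotoxicity was inferred from loss of CellTiter-Glo luminescence. HCT116 cells had been dosed with compounds after 5 h plating, incubated 16 h at 37C and 5% CO2, and exposed to the CCF4-AM substrate for 2 h.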

[4] = biological target: Cellular tumor antigen p53 (Homo sapiens) (UniProt P04637); experiment: TOX21_p53_BLA_p5_ratio: Tox21 HCT-116 p53 Agonism Beta-lactamase Assay, Ratio, Phase 5 (AID 2283599)
Outline: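 HCT-116 p53-bla cells (4000/well) plated 5 h, dosed with compound (217-fold DMSO dilution) for 16 h at 37 C; CCF4-AM substrate 2 h at room temperature. Activity is the 460/530 nm emission ratio (405 nm excitation), fitted in gain-of-signal direction versus DMSO.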

[5] = TOX21_p53_BLA_p5_viability: Viability Assessment in the Tox21 HCT-116 p53 Agonism Beta-lactamase Assay, Phase 5 (AID 2283600)
Outline: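 Luciferase-coupled ATP quantitation of cells treated for 16 h (37C, 5% CO2) with test chemicals delivered in DMSO via a 217-fold dilution; 4000 cells/well; reagent incubated 30 min at room temperature before luminescence reading.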

[6] = Tanguay_ZF_120hpf_MORT_legacy: (Legacy) Oregon State University Tanguay Lab 120 Hour Post-fertilization zebrafish Assay for Mortality (AID 2283633)
Outline: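 Dechorionated Tropical 5D wild-type zebrafish embryos, one per well from 6 hpf, were statically exposed at 28C in the dark until 120 hpf (0.64% DMSO final). Mortality was scored as present/absent by brightfield microscopy, fitted positively versus DMSO.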

[7] = Tanguay_ZF_120hpf_YSE_legacy: (Legacy) Oregon State University Tanguay Lab 120 Hour Post-fertilization zebrafish Assay for Yolk Sac Edema (AID 2283634)
Outline: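 Tropical 5D wild-type embryos, dechorionated with pronase at 4 hpf, were exposed singly from 6 hpf to 120 hpf under static, sealed, dark conditions at 28C with 0.64% DMSO final. Yolk sac edema was scored present/absent by brightfield microscopy.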

[8] = Tanguay_ZF_120hpf_AXIS_legacy: (Legacy) Oregon State University Tanguay Lab 120 Hour Post-fertilization zebrafish Assay for Body Axis Malformation (AID 2283635)
Outline: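 Tropical 5D wild-type zebrafish embryos, dechorionated with pronase at 4 hpf, were placed singly in wells at 6 hpf and exposed statically to test chemical (0.64% DMSO final) at 28C until 120 hpf, then scored by brightfield for body axis defects.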

[9] = Tanguay_ZF_120hpf_SNOU_legacy: (Legacy) Oregon State University Tanguay Lab 120 Hour Post-fertilization zebrafish Assay for Snout Malformation (AID 2283637)
Outline: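 Binary brightfield scoring of snout malformation at 120 hpf. Dechorionated 5D wild-type embryos, one per well, static exposure from 6 hpf at 28C, sealed and dark; final DMSO 0.64% (vol/vol), DMSO as baseline; 5uM trimethyltin chloride positive control.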

[10] = Tanguay_ZF_120hpf_JAW_legacy: (Legacy) Oregon State University Tanguay Lab 120 Hour Post-fertilization zebrafish Assay for Jaw Malformation (AID 2283638)
Outline: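 Tropical 5D wild-type embryos, dechorionated with pronase at 4 hpf, were placed singly per well at 6 hpf and statically exposed at 28C until 120 hpf (0.64% DMSO final). Jaw malformation scored as present/absent by brightfield microscopy at 120 hpf, analyzed relative to DMSO.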

[11] = Tanguay_ZF_120hpf_OTIC_legacy: (Legacy) Oregon State University Tanguay Lab 120 Hour Post-fertilization zebrafish Assay for Otic Vesicle Malformation (AID 2283639)
Outline: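 Brightfield scoring at 120 hpf, binary present/absent; DMSO negative control, 5uM trimethyltin chloride positive control. Static exposure at 28C, final DMSO 0.64% (vol/vol). Dead embryos not scored for malformation.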

[12] = Tanguay_ZF_120hpf_PE_legacy: (Legacy) Oregon State University Tanguay Lab 120 Hour Post-fertilization zebrafish Assay for Pericardial Edema (AID 2283640)
Outline: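 Tropical 5D wild-type zebrafish embryos were exposed statically to 120 hpf at 28C, sealed and foil-covered, in 0.64% DMSO final. Pericardial edema was scored present/absent by brightfield microscopy; dead embryos were not scored.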

[13] = Tanguay_ZF_120hpf_PFIN_legacy: (Legacy) Oregon State University Tanguay Lab 120 Hour Post-fertilization zebrafish Assay for Pectoral Fin Malformation (AID 2283648);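 further: each larva judged yes or no for fin defect by brightfield with dead larvae skipped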
Outline: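 Binary pectoral fin malformation call at 120 hpf by brightfield microscopy; 5D wild-type zebrafish, chorion removed at 4 hpf, one embryo per well from 6 hpf, static exposure at 28C; DMSO (0.64% final) as baseline.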

[14] = TOX21_p53_BLA_p3_viability: Viability Assessment in the Tox21 HCT-116 p53 Agonism Beta-lactamase Assay, Phase 3 (AID 2283593);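 further: cells exposed to compound for 16 h before reading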
Outline: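 HCT116 cells, 4000/well, dosed 5 h after plating by pin transfer (217-fold dilution from DMSO stock) and incubated 16 h at 37C, 5% CO2. Viability read as ATP luminescence with CellTiter-Glo after 30 min at room temperature.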

[15] = biological target: Cellular tumor antigen p53 (Homo sapiens) (UniProt P04637); experiment: TOX21_p53_BLA_p3_ratio: Tox21 HCT-116 p53 Agonism Beta-lactamase Assay, Ratio, Phase 3 (AID 2283596)
Outline: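 Cells were seeded at 4000/well, rested 5 h at 37C, then dosed with DMSO compound solutions (217-fold dilution) for 16 h. CCF4-AM substrate was loaded for 2 h at room temperature, and the 460/530 nm emission ratio was fitted for gain of signal versus DMSO.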

[16] = biological target: Cellular tumor antigen p53 (Homo sapiens) (UniProt P04637); experiment: TOX21_p53_BLA_p4_ratio: Tox21 HCT-116 p53 Agonism Beta-lactamase Assay, Ratio, Phase 4 (AID 2283601)
Outline: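 HCT-116 p53 beta-lactamase reporter cells (4000/well) preincubated 5 h, then compound (217-fold dilution of DMSO stock) for 16 h at 37C. CCF4-AM substrate added 2 h at room temperature; 460/530 nm emission ratio fitted upward versus DMSO.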

[17] = Tanguay_ZF_120hpf_SOMI_legacy: (Legacy) Oregon State University Tanguay Lab 120 Hour Post-fertilization zebrafish Assay for Somite Malformation (AID 2283647)
Outline: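 Tropical 5D wild-type zebrafish embryos, dechorionated with pronase at 4 hpf, were placed singly at 6 hpf and statically exposed until 120 hpf at 28C in 0.64% DMSO. Somite malformation was scored present/absent by brightfield microscopy versus DMSO.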

[18] = Tanguay_ZF_120hpf_EYE_legacy: (Legacy) Oregon State University Tanguay Lab 120 Hour Post-fertilization zebrafish Assay for Eye Malformation (AID 2283636);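 further: binary presence or absence of eye malformation scored by brightfield in 120 hpf larvae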
Outline: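 5D wild-type embryos, pronase-dechorionated at 4 hpf; static exposure 6–120 hpf, 28C, dark; DMSO 0.64% final; 5uM trimethyltin chloride positive control. Binary eye-defect scoring at 120 hpf; dead embryos not scored.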

[19] = Tanguay_ZF_120hpf_BRAI_legacy: (Legacy) Oregon State University Tanguay Lab 120 Hour Post-fertilization zebrafish Assay for Brain Malformation (AID 2283641)
Outline: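 Tropical 5D wild-type zebrafish embryos were exposed statically in sealed, foil-covered plates at 28C until 120 hpf, with 0.64% (vol/vol) final DMSO. Brain malformation was scored present/absent by brightfield microscopy, relative to DMSO baseline.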

[20] = Tanguay_ZF_120hpf_CFIN_legacy: (Legacy) Oregon State University Tanguay Lab 120 Hour Post-fertilization zebrafish Assay for Caudal Fin Malformation (AID 2283649)
Outline: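 Tropical 5D wild-type embryos, dechorionated with pronase at 4 hpf, were placed singly in wells at 6 hpf and statically exposed to compound at 28C until 120 hpf (0.64% DMSO). Caudal fin malformation was scored present/absent by brightfield microscopy.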

Measured: AC50

Cellular tumor antigen p53 (Homo sapiens), sequence (P04637 whole entry, looked up): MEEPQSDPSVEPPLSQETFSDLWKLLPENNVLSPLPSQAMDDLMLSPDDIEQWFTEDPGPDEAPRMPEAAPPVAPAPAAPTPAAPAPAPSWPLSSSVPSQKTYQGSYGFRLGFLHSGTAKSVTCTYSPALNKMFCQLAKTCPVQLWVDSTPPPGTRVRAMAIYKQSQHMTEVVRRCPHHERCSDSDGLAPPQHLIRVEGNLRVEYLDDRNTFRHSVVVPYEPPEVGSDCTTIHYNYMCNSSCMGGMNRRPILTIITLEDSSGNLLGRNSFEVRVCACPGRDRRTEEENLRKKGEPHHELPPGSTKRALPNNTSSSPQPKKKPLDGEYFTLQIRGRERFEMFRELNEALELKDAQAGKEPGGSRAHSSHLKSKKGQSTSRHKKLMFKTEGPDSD

CC1(C)C(=O)N(Cl)C(=O)N1Cl
not listed: [14] | [15] | [16] | [17] | [18] | [19] | [20]
inactive: all other assays above

CCc1cccc(CC)c1N
not listed: [1] | [3] | [9] | [12] | [13] | [18] | [19] | [20]
inactive: all other assays above

CCCc1ccccc1
not listed: [1] | [3] | [4] | [15] | [16] | [20]
inactive: all other assays above

CCc1ccc(O)c(C(C)(C)C)c1
active: [1] 69.5 µM | [2] 69.7 µM | [3] 79.1 µM | [16] 53.1 µM
not listed: [4] | [8] | [19] | [20]
inactive: all other assays above

CC(=O)c1ccccc1
inactive: all assays above

O=S1(=O)CCCO1
not listed: [7] | [14] | [19] | [20]
inactive: all other assays above

CCCCCCCC/C=C\CCCCCCCC(=O)OC[C@@H](O)[C@H]1OC[C@H](O)[C@H]1O
not listed: [3] | [7] | [13] | [19]
inactive: all other assays above
